# Source: the supplement of paper PMC10600219
# Where a name gives a salt, the structure may show the parent alone. Over roughly 2,800 compounds, “cell viability relative to vehicle” has its median near 0.98; the lowest 2% begin near 0.45. The entries come from a sample that favours the lowest values as a whole.
# System: NCI-H2228 alectinib-DTP
# Assay: cell viability relative to vehicle (fraction of vehicle); NCI-H2228 is an ALK-positive lung cancer line and DTP means drug-tolerant persister; higher = less growth inhibition
# Settings: 100 nM; treatment time 6 days
# How it was run: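 Each value is viability relative to vehicle-treated cells, measured as ATP with the CellTiter-Glo 3D Cell Viability Assay. Parental NCI-H2228 cells and drug-tolerant persisters (1000 nM targeted drug, 13 days) in 384-well plates received the 3114-agent TargetMol anti-cancer compound library at 100 nM, or DMSO, and were read 6 days later.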
row,SMILES,cell viability
1,COc1ccc(C(c2c[nH]c3ccccc23)c2c[nH]c3ccccc23)cc1,1.04
2,CC1(C)CC[C@]2(C(=O)O)CC[C@]3(C)C(=CC[C@@H]4[C@@]5(C)C[C@@H](O)[C@H](O)C(C)(C)[C@@H]5CC[C@]43C)[C@@H]2C1 [Maslinic acid],0.962
3,CC(=O)c1ccc(NC2=C(Cl)C(=O)c3ccccc3C2=O)cc1,0.908
4,COC(=O)c1cc(O)c(O)c(O)c1 [Methyl gallate],1.07
5,OC1CCC(Oc2cccc3cnc(Nc4ccc5nc[nH]c5c4)nc23)CC1 (centres undefined),1.02
6,Cc1nn(C)cc1-c1nc2c(N3CCN(Cc4ccc(Cl)cc4)CC3)c(Cl)cnc2[nH]1,0.998
7,CCCCC/C=C\C/C=C\CCCCCCCC(=O)O [Linoleic acid],0.87
8,Cc1c(C)c(NCC(=O)N(C)C2CCN(Cc3ccc(C(N)=O)cc3)CC2)c(C)c(C)c1N,0.837
9,CCNC(=O)c1noc(-c2cc(C(C)C)c(O)cc2O)c1-c1ccc(CN2CCOCC2)cc1 [Luminespib],0.48
10,COCCN1CCN(Cc2ccc(-c3n[nH]c4c3C(=O)c3c(NC(=O)NN5CCOCC5)cccc3-4)cc2)CC1,0.3
11,O=C(Nc1ccc(CN2CCOCC2)cc1)c1ccc(-c2cccc(Cl)c2)o1,0.816
12,CONC(=O)Nc1ccc(-c2sc3c(c2CN(C)C)c(=O)n(-c2ccc(OC)nn2)c(=O)n3Cc2c(F)cccc2F)cc1 [Relugolix],1.12
13,COc1ccc(S(=O)(=O)/N=C2\C=CC=C\C2=C/C=C2C=CN(O)C=C2)cc1,0.935
14,COC(=O)c1c2c(c3ccccc3c1O)OC(C)(C)C=C2 [Mollugin],1.05
15,Cc1c(O)c(C)c2c(c1O)C(=O)C[C@@H](c1ccc(O)cc1)O2 [Farrerol],0.874
16,Cc1nc(Nc2ncc(C(=O)Nc3c(C)cccc3Cl)s2)cc(N2CCN(CCO)CC2)n1 [Dasatinib],0.348
17,Cc1nc(Nc2ncc(C(=O)Nc3c(C)cccc3Cl)s2)cc(N2CCN(CCO)CC2)n1 [Dasatinib monohydrate],0.489
18,CN1CCN(CCCNc2ncc(Cl)c(-c3cc4c(C(=O)NC5CC5)cccc4s3)n2)CC1,0.958
19,Cc1cc(Nc2cc(N3CCN(C)CC3)nc(Sc3ccc(NC(=O)C4CC4)cc3)n2)n[nH]1 [Tozasertib],0.762
20,Cc1nn2c([nH]c(=O)c3cccnc32)c1C#N,1.02
21,O=C(NOCCO)c1cc(CN2OCCCC2=O)c(F)c(F)c1Nc1ccc(I)cc1F,0.84
22,CC(C)Oc1ccc(-c2nn([C@@H](C)c3oc4ccc(F)cc4c(=O)c3-c3cccc(F)c3)c3ncnc(N)c23)cc1F,0.937
23,CC(C)n1nc(-c2cc3cc(O)ccc3[nH]2)c2c(N)ncnc21 [Torkinib],0.733
24,CC(C)n1nc(-c2ccc3oc(N)nc3c2)c2c(N)ncnc21,0.37
25,Nc1ccc(-c2cnc(N)c(-c3ccc(Cl)cc3)c2)cn1,1.07

row,SMILES,cell viability
1,Oc1cc(-c2nc(-c3ccccc3)[nH]c2-c2ccncc2)ccc1Cl,1.22
2,CC(C)CN(CC(=O)N1CCN(CC(OCc2ccc3ccccc3c2)c2ccc(Cl)cc2Cl)CC1)CC(C)C (centres undefined),1.12
3,CC(=O)O[C@@H]1C[C@H](O)[C@@]23CO[C@@H](O)[C@]1(C)[C@@H]2C[C@@H](O)[C@]1(C)[C@@H]3C(=O)[C@H](OC(C)=O)[C@@]2(C)[C@H](c3ccoc3)C[C@H]3O[C@]321 [Toosendanin],0.408
4,CC(=O)O[C@H]1CC(=O)OC(C)(C)[C@@H]2CC(=O)[C@]3(C)[C@H](CC[C@@]4(C)[C@@H](c5ccoc5)OC(=O)[C@H]5O[C@]543)[C@@]12C [Nomilin],1.15
5,C[C@H](O)[C@@H](O)[C@@H](O)[C@H](O)C=O [L-(-)-Fucose],1.09
6,O=C(O)c1ccc(S(=O)(=O)N(Cc2ccc(OC(F)(F)F)cc2)c2ncc(C(F)(F)F)cc2Cl)cc1,0.969
7,O=C(Nc1ccc2[nH]nc(-c3ccncc3)c2c1)[C@@H]1CCN(CC(=O)N2CCN(c3ccc(-c4ncccn4)cc3)CC2)C1,0.831
8,COc1ccccc1C(=O)Nc1cc2c(cc1N1CCCCC1)n(C)c(=O)n2C,0.977
9,CC(=O)O[C@H](CC=C(C)C)C1=CC(=O)c2c(O)ccc(O)c2C1=O [Acetyl shikonin],1.05
10,Cc1nc(Nc2ccc(F)cc2)nc(N2CCc3ccccc3C2C)c1C (centres undefined) [Revaprazan hydrochloride],0.852
11,Cc1cc(Nc2ncc3c(n2)N(C)C(=O)N(c2cc(NC(=O)c4cccc(C(F)(F)F)c4)ccc2C)C3)n(C)n1 [Pluripotin],0.301
12,Cc1cc(C(=O)Nc2cccc(C(=O)Nc3cccc(C(F)(F)F)c3)c2)on1,1.1
13,Cc1ccc(C(=O)Nc2cccc(C(F)(F)F)c2)cc1Nc1nc(-c2cccnc2)nc2c1cnn2C,0.974
14,COc1cc2nccc(Oc3ccc(NC(=O)c4cn(C(C)C)c(=O)n(-c5ccc(F)cc5)c4=O)cc3F)c2cc1OC,0.893
15,COC1(c2sc3c(N4CCOCC4)nc(-c4cnc(N)nc4)nc3c2C)COC1,0.496
16,Cc1c(CN2CCN(S(C)(=O)=O)CC2)sc2c(N3CCOCC3)nc(-c3cnc(N)nc3)nc12,0.514
17,Cc1c(CN2CCN(C(=O)[C@H](C)O)CC2)sc2c(N3CCOCC3)nc(-c3cnc(N)nc3)nc12 [Apitolisib],0.434
18,CONC(=O)c1ccccc1Nc1cc(Nc2cc(C)nn2C(C)C)ncc1Cl,0.889
19,CCC(=O)N1CCN(c2ccc(-n3c(=O)ccc4cnc5ccc(-c6cnc7ccccc7c6)cc5c43)cc2C(F)(F)F)CC1 [Torin 1],0.437
20,Nc1ccc(-c2ccc3ncc4ccc(=O)n(-c5cccc(C(F)(F)F)c5)c4c3c2)cn1 [Torin 2],0.414
21,CCC(=O)N1CC[C@H](Nc2ncnc3c2CN(c2cnc(OC)c(C(F)(F)F)c2)CC3)C1 [Leniolisib],0.904
22,CN(C)CCCOc1ccc(-c2ccc3ncc4c(c3c2)n(C2CCOCC2)c(=O)n4C)cn1,0.878
23,CC(C)n1c(=O)n(C)c2cnc3cc(F)c(-c4ccc(OCCCN5CCCCC5)nc4)cc3c21,0.883
24,COc1ccc(-c2ccc3ncc4c(c3c2)n(-c2ccc(N3CCNCC3)c(C(F)(F)F)c2)c(=O)n4C)cn1,0.373
